Source: PubChem BioAssay (National Center for Advancing Translational Sciences (NCATS))
Sfp PPTase inh – qHTS Assay for Inhibitors of Bacillus subtilis Sfp phosphopantetheinyl transferase (PPTase) | hit rate 3.5% among 310,000 | Potency, µM, for inactives: largest response in the series, negative = inhibition, hits mostly inhibitors | Biochemical Sfp PPTase activity, qHTS;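 also: the enzyme is Sfp with the accession as filed and its product quenches rhodamine fluorescence; 0% = enzyme reaction without inhibitor and -100% = no enzyme wells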
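Sfp 15 nM + cpd, 15 min RT; start w/ rhodamine-CoA 5 uM, BHQ-2-YbbR 12.5 uM (final); 50 mM Hepes pH 7.6, 10 mM MgCl2, 0.01% NP-40, 0.01% BSA; read 525/598 nm at 0 and 30 min.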
G9a inh – qHTS Assay for Inhibitors of Histone Lysine Methyltransferase G9a. Histone-lysine N-methyltransferase EHMT2 (Homo sapiens), Q96KQ7. G9a H3K9 monomethylation, AlphaScreen, 2 h. Potency, µM (doses to about 102 µM), inactives show at the highest dose activity, negative = inhibition, usual class: inhibitors. hit rate 8.8% among 350,000; also: % is scaled to controls: 0 for no effect and ±100 for the full control effect; nearly all actives have a fitted effect of over 75% in size
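Using a bead-based AlphaScreen, monomethylated H3K9 product from 2 h room-temperature reactions (G9a 20 nM, peptide 500 nM, SAM 20 uM) was detected with 0.5 ug/mL rabbit anti-H3K9me1 antibody.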
HP1b binding inh – HTS for Inhibitors of HP1-beta Chromodomain Interactions with Methylated Histone Tails; Chromobox protein homolog 1 (Homo sapiens), P83916; AlphaScreen HP1-beta / biotin-H3K9me3 peptide binding; Potency, µM (titrated, usually from 114 µM), for inactives: at the top dose activity change, negative = inhibition, hits mostly inhibitors; hit rate 0.56% among 390,000; AID 540317, 2011; also: nearly all actives have a fitted effect of over 70% in size
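HP1-beta protein (50 nM final) preincubated 30 min at room temperature with biotinylated H3(1-18)K9me3 peptide (50 nM) in PBS pH 7.4, 0.01% Tween-20, then compound added for 30 min. AlphaScreen streptavidin donor/nickel chelate acceptor beads (10 ug/mL final), 30 min dark, luminescence read.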
L3MBTL1 inh – qHTS Assay for the Inhibitors of L3MBTL1. AID 485360, 2010. Lethal(3)malignant brain tumor-like protein 1 (Homo sapiens), Q9Y468. hit rate 0.66% among 230,000. Potency, µM (doses to about 57.1 µM), for the others: top-dose activity, negative = inhibition, usual class: inhibitors. AlphaScreen L3MBTL1–H3K9me1 peptide binding; also: % is scaled to controls: 0 for no effect and ±100 for the full control effect; nearly all actives have a fitted effect of over 60% in size
Target sequence (Q9Y468 whole entry, looked up): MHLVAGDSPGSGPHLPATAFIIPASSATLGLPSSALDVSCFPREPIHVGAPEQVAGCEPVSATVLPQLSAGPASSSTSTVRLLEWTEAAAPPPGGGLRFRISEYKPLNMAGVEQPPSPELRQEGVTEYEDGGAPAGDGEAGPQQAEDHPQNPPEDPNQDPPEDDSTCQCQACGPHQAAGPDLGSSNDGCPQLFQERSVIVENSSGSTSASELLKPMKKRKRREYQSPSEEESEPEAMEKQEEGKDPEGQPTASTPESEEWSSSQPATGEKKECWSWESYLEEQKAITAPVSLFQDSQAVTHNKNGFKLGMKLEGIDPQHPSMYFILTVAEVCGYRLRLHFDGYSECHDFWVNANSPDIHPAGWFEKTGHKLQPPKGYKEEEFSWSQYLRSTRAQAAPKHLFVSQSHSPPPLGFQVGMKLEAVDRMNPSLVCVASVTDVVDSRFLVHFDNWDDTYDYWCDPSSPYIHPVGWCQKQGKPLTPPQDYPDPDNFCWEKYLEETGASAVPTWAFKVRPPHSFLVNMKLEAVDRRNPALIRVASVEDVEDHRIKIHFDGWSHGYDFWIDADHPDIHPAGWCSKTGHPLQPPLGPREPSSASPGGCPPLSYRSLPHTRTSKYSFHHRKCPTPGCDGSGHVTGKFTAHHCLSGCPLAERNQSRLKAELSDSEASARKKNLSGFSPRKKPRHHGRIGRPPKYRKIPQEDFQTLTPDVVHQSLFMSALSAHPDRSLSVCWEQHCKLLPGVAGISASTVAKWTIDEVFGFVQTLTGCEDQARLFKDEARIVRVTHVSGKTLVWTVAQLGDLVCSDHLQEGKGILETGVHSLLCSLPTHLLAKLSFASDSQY
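L3MBTL1 (50 nM) pre-complexed 30 min with biotinylated H3(1-15)K9me1 peptide (75 nM), then compounds added for 30 min at room temperature; AlphaScreen streptavidin donor/nickel chelate acceptor beads (10 ug/mL final) read after 30 min dark incubation.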
JMJD2A Tudor – qHTS Assay for Inhibitors of JMJD2A-Tudor Domain | AlphaScreen JMJD2A-Tudor / H3K4me3 peptide binding | Potency, µM (titrated, usually from 114 µM), for inactives: at the top dose activity change, negative = inhibition, most hits filed as inhibitors | Lysine-specific demethylase 4A (Homo sapiens), O75164 | AID 504339, 2011 | hit rate 4.4% among 390,000; also: % is scaled to controls: 0 for no effect and ±100 for the full control effect; nearly all actives have a fitted effect of over 50% in size
BAZ2B inh – qHTS Assay for Inhibitors of BAZ2B. Bromodomain adjacent to zinc finger domain protein 2B (Homo sapiens), Q9UIF8. AlphaScreen BAZ2B-H3K14Ac peptide displacement. Potency, µM (series often up to 114 µM), without a hit: top-dose activity change, negative = inhibition, hits mostly inhibitors. hit rate 4.4% among 360,000. AID 504333, 2011; also: % is scaled to controls: 0 for no effect and ±100 for the full control effect; nearly all actives have a fitted effect of over 60% in size
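BAZ2B (50 nM) with biotin-H3(5-23)K14Ac peptide (50 nM) in PBS pH 7.4, 0.01% Tween-20, preformed 30 min, then compound 30 min at room temperature; top concentration 110uM. AlphaScreen streptavidin donor/nickel chelate acceptor beads (10 ug/mL final), 20 min dark, signal read.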
An asterisk follows results filed as active; ? = inconclusive; · = no result shown; [ ] = dose if it differs, or a comment. The list is not random: actives were taken first. Their share in the collection is about 12%. Calls follow the shape of the dose curve; as a rule, active = well fitted curve in the direction sought with a large enough effect; inconclusive = small, poorly fitted or top-dose-only effect, or another doubt; inactive = no such curve, though single readings can be large; an effect the other way counts as inactive or inconclusive. Potency is read from the fitted curve at half-maximal effect.

SMILES | Sfp PPTase inh | G9a inh | HP1b binding inh | L3MBTL1 inh | JMJD2A Tudor | BAZ2B inh
O=C(CN1CCCCCC1)NCCc1ccc(F)cc1 | ? | 8.9µM* | ? | -2% | 3.5µM* | 50µM*
Cc1ccccc1NC(=O)C1CC(=O)n2ncnc2N1 (stereo unspecified) | -19% | 45µM* | 67% | · | 7% | -18%
CC(=O)Nc1ccc(-c2csc(N/N=C\c3ccncc3)n2)cc1 | 20µM* | 8.9µM* | 5% | · | ? | -13%
Cc1cc(N(CCO)CCO)ccc1N=Nc1cc(F)ccc1F | -5% | 14µM* | ? | ? | 22µM* | 22µM*
N#CC1=CN(Cc2ccccc2)C=C(/C=N/Nc2ccccc2)C1 | -21% | 3.5µM* | 1% | · | ? | -35%
Cc1ccc(Cl)cc1N1CCN(C(=O)CN(C2CCCCC2)S(C)(=O)=O)CC1 | 8% | 20%[59 µM] | -21% | -1% | -3%[11.4 µM] | 8%
CC(C)Oc1ccc(OCCSc2nc3ccccc3n2CC(=O)O)cc1 | -1% | 50µM* | 14% | 2% | -15% | -29%
Nc1nsc2ccccc12 | ? | 40µM* | 7% | -3% | -1% | 11%
CC(=O)NC(Cc1c[nH]c2ccccc12)C(=O)OCC(=O)Nc1ccc2c(c1)OCO2 (stereo unspecified) | -5% | -9%[59 µM] | 10% | -3% | -20% | 3%
CSc1sc(-c2n[nH]c(=S)n2C)c2c1C=CCC2 | 50µM* | · | 12% | · | ? | ?
Cc1ccccc1Nc1c(-c2cccs2)nc2cccc(C)n12 | · | -49%[59 µM] | -7% | · | ? | ?
CC1=CC2=NC(=O)/C(=C/c3cccn3Cc3ccccc3)C(=N)N2O1 | -8% | -3% | 7% | -16% | ? | -35%
Cc1ccc(CC2C(=O)N(c3ccccc3)C(=O)C2C)cc1 (stereo unspecified) | 18% | 43% | 76% | -2% | 6% | -6%
COc1cccc(-c2ccc3c(N)c(C(=O)c4ccc(F)cc4)sc3n2)c1 | · | 2%[59 µM] | 79% | · | 12% | 13%
COc1cc(/C=N/NC(=O)c2cccc(S(=O)(=O)N3CCCC3)c2)cc(OC)c1O | · | 14µM* | 14% | -6% | -10% | 10%
Cc1nnc2sc(SCc3ccc(Br)cc3)nn2c1=O | 13% | -2% | 20% | · | -4% | ·
CC(=O)Oc1cccc(-c2nc3ccccc3c(=O)o2)c1 | 12% | 12% | 39% | 8% | 10% | 9%
COc1ccc(C(=O)CSc2nnc(NC(=O)C3CC(=O)N(c4ccccc4C)C3)s2)cc1 (stereo unspecified) | -14% | 35µM* | 8% | -13% | -11% | 5%
O=C(Nc1cc(-c2nc3ccccc3o2)ccc1Cl)c1sc2c([N+](=O)[O-])cccc2c1Cl | · | 21%[59 µM] | 38% | · | -28% | -29%
Cn1c(NCCCO)nc2c1c(=O)n(Cc1cccc(F)c1)c(=O)n2C | · | 4%[59 µM] | 4% | · | -7% | -13%
COc1ccc2c(c1)c(=O)oc1c(C)c(OC(C)C(=O)N[C@@H](Cc3c[nH]c4ccc(O)cc34)C(=O)O)ccc12 (stereo partly specified) | 0% | · | 6% | · | ? | 50µM*
O=NN(CCCl)C(=O)NC1CCCCC1 | 11% | -37%[12.7 µM] | · | · | · | ·
CCOc1cc(/C=C2/C(=O)ON=C2C)ccc1O | -19% | 50µM* | 4% | · | -4% | -38%
COc1ccc(/C=N\N2CCN(Cc3ccccc3Cl)CC2)cc1 | 79µM* | 13µM* | -13% | -5% | ? | ?
CCN(Cc1ccccc1)C(=O)C1CCN(S(=O)(=O)c2ccc3c(c2)CCCN3C(C)=O)CC1 | · | 8%[59 µM] | 25%[57 µM] | · | 1% | 2%
